Bioassay records: PubChem, National Center for Advancing Translational Sciences (NCATS)
Cycloheximide cs – counter-screen hit for Shiga toxin inhibitors, cycloheximide; cell reporter, cycloheximide protein synthesis inhibition counterscreen; max response, %; 12% of 300,000 active; in the data active means max response mostly above about 13%, no sharp cut-off; inactive means mostly below about 14%; further: read at 38.3 µM for the half of the compounds with a filed dose; 0% is about no effect
Lassa entry inh – blocks Lassa virus binding to or entry into cells | Lassa virus pseudotype entry inhibition, cell reporter | Potency, µM (top dose mostly 37.9 µM), without a hit: at the top dose activity change, negative = inhibition, usual class: inhibitors | 1.2% of 300,000 active | AID 540256; calls by dose curve; tested in HEK293 cells; further: potency means the concentration at half of the fitted maximal effect; on the % scale 0 is the no-effect control and ±100 the full control effect; nearly all actives have a fitted effect of over 50% in size
AMA1 RON2 block – AMA1-RON2 (P. falciparum) interaction inhibition; AlphaScreen AMA1-biotinylated RON2 peptide binding; Potency, µM (titrated, usually from 58.2 µM), for the others: at the highest dose activity change, negative = inhibition, usual class: inhibitors; 0.2% of 360,000 active; AID 720542; active means well fitted inhibition curve with a large enough effect; inconclusive means small, poorly fitted or top-dose-only effect; inactive means no such curve, though single readings can be large or run the other way;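 further: potency means the concentration at half of the fitted maximal effect; 0% = vehicle wells and -100% = peptide control; nearly all actives have a fitted effect of over 45% in size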
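AMA1 (3D7) with his tag at 25 nM final met compounds first, then biotinylated RON2 peptide at 25 nM; detection used donor plus acceptor beads, 10 µg/mL apiece, read by AlphaScreen after 30 min at room temperature.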
MARV entry inh – inhibitors of Marburg virus binding or cell entry; 1.8% of 300,000 active; AID 540276; Potency, µM (doses to about 37.8 µM), inactives show at the top dose activity change, negative = inhibition, most hits filed as inhibitors; Marburg virus pseudotyped entry inhibition, cell reporter; calls by dose curve; tested in HEK293 cells; further: potency means the concentration at half of the fitted maximal effect; on the % scale 0 is the no-effect control and ±100 the full control effect
Shiga toxin inh – inhibitors of Shiga toxin in Vero cells. Vero cells, Shiga toxin protein synthesis inhibition reporter. inhibition, % at 38.7 µM. 9.2% of 290,000 active; in the data active means inhibition mostly above about 28%, no sharp cut-off; inactive means mostly below about 43%; further: 0% is about no effect
Numbers without * were called inactive; u = inconclusive; x = not tested or not shown; + = active, no number; ! = not active in a repeat; [ ] = remark or other dose. The sample as a whole holds a higher share of hits than the screen did.

SMILES	Cycloheximide cs	Lassa entry inh	AMA1 RON2 block	MARV entry inh	Shiga toxin inh
Brc1ccsc1-c1csc(-c2ccncc2)n1	43.0*	x	6.8%	x	87.0*
COc1ccc(-c2cc(C(=O)N3CCCCC3C)no2)cc1OC (stereo not drawn)	x	5.3%[46.1 µM]	x	u	x
COc1ccc(NC(=O)c2cccs2)cn1	25.9*	u	-8.2%	7.4%[46.1 µM]	61.5*
CC1(C)C(=O)Nc2ccccc2N1C(=O)COc1ccccc1C#N	x	1.7%[46.1 µM]	-4.9%	-3.8%[46.1 µM]	x
COCCNC(=O)c1cc(Br)ccc1Cl	-1.4	-0.2%	6.6%	8.6%	-5.8
O=C(Cc1cccs1)Nc1ccc(N2CCOCC2)cc1	24.4*	-19.8%	-11.6%	6.4%	111.0*
CN(C)c1cccc(C(=O)OCC(=O)Nc2nccs2)c1	30.3*	22.9%	2.2%	u	100.9*
COc1ccc(NC(=O)CN2CCC(C(=O)c3ccc(F)cc3)CC2)c(OC)c1	-3.0	-14.3%	-29.0%	-15.8%[46.1 µM]	-4.0
CCc1ccc(N2CC(C(=O)Nc3cc(C)on3)CC2=O)cc1 (stereo not drawn)	1.0	-5.8%	-6.5%	4.8%	5.0
COc1ccc(NC(=O)c2sc(SC)nc2N)cc1	39.0*	11.5%	-3.4%	21.4%	47.8
CCCN1CCN(CCCNC(=O)Cn2c(-c3cccs3)cc3ccccc32)CC1	x	-22.2%[46.1 µM]	x	x	x
CC(C)OC(=O)NC(C)(C)COC(=O)Nc1cccc(Cl)c1	13.6*	6.3%	3.1%	-3.5%	-2.2
Cc1nn2c(NCCOCCO)c3c(nc2c1-c1ccccc1)CCC3	0.5	2.3%	0.0%	-8.0%	39.2
Cc1cccc(C(=O)Nc2sc(-c3ccccc3)cc2C(=O)O)c1	46.1*	x	8.9%	x	127.4*
CCCNC(=O)N1CCCN(S(=O)(=O)c2ccc3c(ccn3CC)c2)CC1	x	-23.8%[46.1 µM]	x	x	x
O=C(CCc1nc2cccnc2n1Cc1ccccc1)NCc1cccc(Cl)c1	x	-5.6%[46.1 µM]	x	u	x
Cc1ccccc1N=Nc1c(O)[nH]c2ccccc12	x	12.6%	-1.7%	u	x
CCOC(=O)c1ccc(C(=O)OCC)c(NC(=S)Nc2ccc([N+](=O)[O-])cc2OC)c1	69.1*	-3.9%	32.3%[11.6 µM]	19.0%	66.8*
O=C(Nc1ccc(N2C(=O)CCC2=O)cc1Cl)c1cccs1	10.8	-0.6%	-1.4%	-16.4%[46.1 µM]	10.3
CCOC(=O)C1(Cc2cccc(Cl)c2)CCCN(C(=O)c2cccc(C)n2)C1 (stereo not drawn)	1.6	u	0.5%	7.08µM*	-1.7
O=C(NC1CCC1)C1CCC(=O)N(Cc2ccccc2F)C1 (stereo not drawn)	32.1*	x	-0.3%	x	8.3
CC(C)[C@H](NC(=O)OC(C)(C)C)c1nnc(S(=O)(=O)Cc2c(F)cccc2Cl)o1	34.4*	-4.6%	-1.6%	-3.1%	41.7
CCOC(=O)c1c(C)[nH]c(C)c1C(=O)COc1ncnc2cc([N+](=O)[O-])ccc12	-3.2	u	27.0%	u	2.8
CC(=O)Nc1ccc(NC(=O)c2cc(-c3cc(C)c(C)cc3O)n[nH]2)cc1	2.3	0.4%	26.1%	-1.6%	43.2
Cc1ccc(CCNC(=O)c2cc3sccc3n2Cc2ccc(F)cc2)cc1	x	-20.9%[46.1 µM]	x	10.0%[46.1 µM]	x
SMILES	Cycloheximide cs	Lassa entry inh	AMA1 RON2 block	MARV entry inh	Shiga toxin inh
Fc1c(F)c(F)c(CSc2nc3ccccc3[nH]2)c(F)c1F	25.2*	20.3%	3.1%	8.5%	71.1*
Cc1nn(Cc2c(F)c(F)c(F)c(F)c2F)c(C)c1NC(=O)c1ccc(COc2cc(Cl)ccc2Cl)cc1	54.4*	-22.5%	-6.6%	-5.7%	109.2*
O=C(N/N=C/c1cn(Cc2cccc(F)c2)c2ccccc12)c1cc(O)cc(O)c1	3.5	x	25.1µM*	x	1.1
COc1cc(SC)ccc1C(=O)Nc1ccccc1	36.6*	-23.8%	11.5%	u	94.4*
COc1ccc(NC(=O)c2cc3cc(C)ccc3[nH]2)cc1	x	2.9%[46.1 µM]	x	3.7%[46.1 µM]	x
CCc1ccc2oc(C(=O)NCCc3ccc(S(N)(=O)=O)cc3)cc(=O)c2c1	-2.5	0.0%[46.1 µM]	2.5%	4.1%[46.1 µM]	-8.9
CC(C)CN1C(=O)c2ccc(NC(=O)c3cccs3)cc2C1=O	40.3*	32.9%[14.3 µM]	-2.0%	u	192.8*
CCOC(=O)C1CCN(c2ccc(-c3cccs3)nn2)CC1	36.7*	1.1%[46.1 µM]	1.0%	14.6%[46.1 µM]	98.7*
Cc1nn(Cc2ccccc2)c(C)c1NC(=O)CCCn1nc([N+](=O)[O-])c(Cl)c1C	-5.8	-16.3%	-23.7%	9.2%	-18.1
O=C(Nc1ccc(CN2CCOCC2)cc1)c1cccs1	27.1*	3.3%	-8.5%	u	63.8*
Cc1cc(N2C(=O)C(=O)/C(=C(/O)c3ccccc3)[C@H]2c2cccs2)no1	x	x	x	20.6%	x
COc1ccc(C(=O)Oc2ccc(/C=N/NC(=O)c3cccnc3)cc2OC)cc1	x	x	-10.8%	x	x
CCN(Cc1ccccc1)C(=O)c1cc(-c2ccccc2)n[nH]1	x	11.6%[46.1 µM]	x	x	x
CCN(Cc1nc(-c2ccc(Cl)cc2)no1)CC1CCCO1 (stereo not drawn)	14.5*	-6.1%[46.1 µM]	0.4%	2.2%[46.1 µM]	16.5
O=C1C(c2ccnc3ccccc23)=C(O)c2ccccc21	47.0*	2.82µM*	3.6%	u	+
CCOC(=O)N1CCC(NC(=O)c2cc(COc3ccc(F)cc3Cl)on2)CC1	10.8	1.5%	-11.3%	-9.5%	5.0
O=C(NCc1ccco1)c1cc(-c2cccs2)nc2ccccc12	13.4*	-18.3%	-1.1%	u	14.2
Cc1cccc(OCC(=O)OCc2cc(=O)n3nc(C4CC4)sc3n2)c1	x	1.7%[46.1 µM]	x	x	x
Nc1nonc1C(=O)N/N=C/c1ccc(-c2cccc(C(=O)O)c2)o1	29.3*	x	x	x	50.8*
COc1cccc(C(=O)N=c2sc3c(C)ccc(OC)c3n2C)c1	44.6*	x	-8.3%	x	48.5*
COc1ccc(C)cc1S(=O)(=O)N1CCCC(N2CCN(c3ccccc3)CC2)C1 (stereo not drawn)	x	x	-10.2%	x	x
O=C(OC1CNC(C#Cc2cc3ncnc(Nc4ccc5c(cnn5Cc5ccccc5)c4)c3s2)C1)N1CCOCC1 (stereo not drawn)	x	1.25µM*	x	x	x
COc1ccc(NC(=O)O/N=C/c2ccccc2Cl)cc1	30.5*	x	-7.9%	x	71.6*
Cc1cc(NC(=O)c2ccno2)no1	-0.9	x	23.6%	x	11.2
Cc1ccc(Nc2nc3ccccc3c(=O)s2)cc1C	-2.9	6.4%	67.6%	1.5%	-1.4
SMILES	Cycloheximide cs	Lassa entry inh	AMA1 RON2 block	MARV entry inh	Shiga toxin inh
COc1ccc2c(c1)C13CCCCC1C(C2)N(C)CC3 (stereo not drawn)	x	u	x	11.2µM*	x
CNC(=O)NC(=O)CN1C=NC2SC(c3ccccc3)C=C2C1=O (stereo not drawn)	x	x	x	-1.7%[46.1 µM]	x
COc1ccccc1-c1ccc(C(=O)O)o1	22.1*!	-5.2%	-2.7%	11.5%	74.9
CC1CCCCC12NC(=O)N(CC(=O)Nc1ccc3c(c1)OCO3)C2=O (stereo not drawn)	x	x	0.1%	x	x
CN1CCCN(Cc2nc(-c3ccc(Cl)cc3)no2)CC1	29.1*	24.2%[46.1 µM]	7.9%	-4.8%[46.1 µM]	35.2
CC1(C)CC(=O)c2c(oc3cc(O)c(O)cc23)C1	6.0	-13.3%	1.58µM*	u	-5.2
CCCCn1nc(C(=O)N(C)CC(=O)Nc2ccc(F)c(F)c2F)ccc1=O	x	7.9%	4.0%[11.6 µM]	14.9%	x
Cc1ccc(NC(=O)CCn2cc(C(F)(F)F)ccc2=O)cc1	-4.4	1.4%	-10.2%	u	-11.1
COc1ccc(/C=C(\C#N)C(=O)NCc2ccccc2)cc1	34.0*	11.8%[46.1 µM]	-3.1%	10.2%[46.1 µM]	86.9*
COc1ccc(S(=O)(=O)NC2CCCC2)cc1C(N)=O	-2.7	2.6%[46.1 µM]	-0.6%	-7.2%[46.1 µM]	-6.8
